# According to PubChem BioAssay (EPA / NIEHS):
# Activity calls are given as the source filed them. How the source made its calls: active means hit-call score of the fitted dose curve at least 0.9, where 1 is the maximum; inactive means score below 0.9.
# Tests used:
# [1] = read-out: Tissue Factor, F3 (gene 2152); experiment: BSK_CASM3C_TissueFactor: BioMAP Diversity Plus: CASM3C Assay for Tissue Factor Biomarker Activity (AID 2283052); conditions: primary human coronary artery smooth muscle cells; actives raise or lower the signal;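 further: cell surface tissue factor protein level read by ELISA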
# [2] = read-out: Interferon-gamma inducible Protein 10 (IP10), CXCL10 (gene 3627); experiment: BSK_hDFCGF_IP10: BioMAP Diversity Plus: hDFCGF Assay for Interferon-gamma inducible Protein 10 (IP10) Biomarker Activity (AID 2283053); conditions: primary human foreskin fibroblasts; actives raise or lower the signal
# Procedure, shortened: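 Primary foreskin fibroblasts, human; 24 h compound exposure; IP-10 by ELISA; bidirectional fit vs DMSO.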
# [3] = read-out: Urokinase-type plasminogen activator receptor (uPAR), PLAUR (gene 5329); experiment: BSK_CASM3C_uPAR: BioMAP Diversity Plus: CASM3C Assay for Urokinase-type plasminogen activator receptor (uPAR) Biomarker Activity (AID 2283054); conditions: primary human coronary artery smooth muscle cells; actives raise or lower the signal;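 further: cell-surface uPAR protein level quantified by ELISA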
# [4] = read-out: Vascular cell adhesion molecule 1 (VCAM1), VCAM1 (gene 7412); experiment: BSK_CASM3C_VCAM1: BioMAP Diversity Plus: CASM3C Assay for Vascular cell adhesion molecule 1 (VCAM1) Biomarker Activity (AID 2283055); conditions: primary human coronary artery smooth muscle cells; actives raise or lower the signal;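 further: VCAM-1 protein level quantified by ELISA on the cells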
# [5] = read-out: Epidermal growth factor receptor (EGFR), EGFR (gene 1956); experiment: BSK_hDFCGF_EGFR: BioMAP Diversity Plus: hDFCGF Assay for Epidermal growth factor receptor (EGFR) Biomarker Activity (AID 2283057); conditions: primary human foreskin fibroblasts; actives raise or lower the signal
# Procedure, shortened: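 hDFCGF system, primary human foreskin fibroblasts; compound 24 h; EGFR measured by ELISA; DMSO = negative control/baseline; bidirectional fitting.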
# [6] = read-out: Interleukin-8 (IL8), CXCL8 (gene 3576); experiment: BSK_hDFCGF_IL8: BioMAP Diversity Plus: hDFCGF Assay for Interleukin-8 (IL8) Biomarker Activity (AID 2283058); conditions: primary human foreskin fibroblasts; actives raise or lower the signal
# Procedure, shortened: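 Cells used are human skin primary fibroblasts. Chemical is added, cultures run 24 h, then IL-8 is quantified by ELISA, and gain or loss versus DMSO control is fitted in both directions.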
# [7] = read-out: Macrophage colony-stimulating factor (MCSF), CSF1 (gene 1435); experiment: BSK_hDFCGF_MCSF: BioMAP Diversity Plus: hDFCGF Assay for Macrophage colony-stimulating factor (MCSF) Biomarker Activity (AID 2283060); conditions: primary human foreskin fibroblasts; actives raise or lower the signal
# Procedure, shortened: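 Primary human foreskin fibroblasts dosed with chemical; 24 h later, M-CSF quantified by ELISA; curves fitted in both directions vs DMSO negative control.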
# [8] = BSK_hDFCGF_SRB: Viability Assessment in the BioMAP Diversity Plus: hDFCGF Assay (AID 2283061); conditions: primary human foreskin fibroblasts;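 further: cells exposed to compound for 24 h before the read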
# Procedure, shortened: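 Readout is SRB absorbance at 560 nm, reflecting total protein in parallel cultures of human foreskin fibroblasts harvested 24 h after chemical dosing. Activity was fitted bidirectionally relative to DMSO.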
# [9] = read-out: TIMP metallopeptidase inhibitor 1 (TIMP1), TIMP1 (gene 7076); experiment: BSK_hDFCGF_TIMP1: BioMAP Diversity Plus: hDFCGF Assay for TIMP metallopeptidase inhibitor 1 (TIMP1) Biomarker Activity (AID 2283062); conditions: primary human foreskin fibroblasts; actives raise or lower the signal
# Procedure, shortened: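 Human skin fibroblasts (primary), hDFCGF system; compound exposure 24 h; TIMP-1 by ELISA; bidirectional fit vs DMSO negative control; overt cytotoxicity by SRB in parallel wells.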
# [10] = read-out: Monokine induced gamma interferon (MIG), CXCL9 (gene 4283); experiment: BSK_hDFCGF_MIG: BioMAP Diversity Plus: hDFCGF Assay for Monokine induced gamma interferon (MIG) Biomarker Activity (AID 2283063); conditions: primary human foreskin fibroblasts; actives raise or lower the signal
# Procedure, shortened: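 Chemicals were added to primary human foreskin fibroblast cultures, which were sampled 24 h later. MIG levels were then quantified by ELISA and responses fitted in both directions relative to DMSO.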
# [11] = read-out: Matrix Metallopeptidase 1 (MMP1), MMP1 (gene 4312); experiment: BSK_hDFCGF_MMP1: BioMAP Diversity Plus: hDFCGF Assay for Matrix Metallopeptidase 1 (MMP1) Biomarker Activity (AID 2283064); conditions: primary human foreskin fibroblasts; actives raise or lower the signal
# Procedure, shortened: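 Primary human foreskin fibroblasts in the hDFCGF system were dosed with test chemical, and MMP1 was measured by ELISA 24 h later. Values come from bidirectional curve fitting against the DMSO baseline.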
# [12] = read-out: Vascular cell adhesion molecule 1 (VCAM1), VCAM1 (gene 7412); experiment: BSK_hDFCGF_VCAM1: BioMAP Diversity Plus: hDFCGF Assay for Vascular cell adhesion molecule 1 (VCAM1) Biomarker Activity (AID 2283065); conditions: primary human foreskin fibroblasts; actives raise or lower the signal
# Procedure, shortened: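 Human foreskin fibroblast primary cells, chemical exposure 24 h; VCAM-1 by ELISA; bidirectional fit, DMSO = negative control/baseline.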
# [13] = read-out: Plasminogen activator inhibitor-1 (PAI1), SERPINE1 (gene 5054); experiment: BSK_hDFCGF_PAI1: BioMAP Diversity Plus: hDFCGF Assay for Plasminogen activator inhibitor-1 (PAI1) Biomarker Activity (AID 2283066); conditions: primary human foreskin fibroblasts; actives raise or lower the signal
# Procedure, shortened: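 Primary dermal fibroblasts (human foreskin), hDFCGF system; compound 24 h; PAI-1 by ELISA; bidirectional fit vs DMSO control.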
# [14] = read-out: Intercellular Adhesion Molecule 1 (ICAM1), ICAM1 (gene 3383); experiment: BSK_KF3CT_ICAM1: BioMAP Diversity Plus: KF3CT Assay for Intercellular Adhesion Molecule 1 (ICAM1) Biomarker Activity (AID 2283067); conditions: primary human keratinocytes with fibroblasts; actives raise or lower the signal
# Procedure, shortened: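 ICAM-1 levels are measured by ELISA 24 h after dosing a primary human co-culture of keratinocytes and foreskin fibroblasts. Activity in either direction is fitted relative to DMSO vehicle.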
# [15] = read-out: Interferon-gamma inducible Protein 10 (IP10), CXCL10 (gene 3627); experiment: BSK_KF3CT_IP10: BioMAP Diversity Plus: KF3CT Assay for Interferon-gamma inducible Protein 10 (IP10) Biomarker Activity (AID 2283068); conditions: primary human keratinocytes with fibroblasts; actives raise or lower the signal
# Procedure, shortened: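 In a primary skin co-culture of keratinocytes and fibroblasts, IP-10 is quantified by ELISA at 24 h after dosing. SRB staining of parallel wells monitors overt toxicity. Curves are fitted both directions against DMSO.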
# [16] = BSK_KF3CT_SRB: Viability Assessment in the BioMAP Diversity Plus: KF3CT Assay (AID 2283069); conditions: primary human keratinocytes with fibroblasts;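 further: total protein by sulforhodamine B staining as a cytotoxicity measure; read 24 h after compound addition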
# Procedure, shortened: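 Human primary keratinocyte plus foreskin fibroblast co-culture exposed to chemicals for 24 h. Total protein measured by 0.1% sulforhodamine B staining after 10% TCA fixation, read at 560 nm; bidirectional fitting versus DMSO baseline.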
# [17] = read-out: Interleukin-1 alpha (IL1a), IL1A (gene 3552); experiment: BSK_KF3CT_IL1a: BioMAP Diversity Plus: KF3CT Assay for Interleukin-1 alpha (IL1a) Biomarker Activity (AID 2283070); conditions: primary human keratinocytes with fibroblasts; actives raise or lower the signal
# Procedure, shortened: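 Human keratinocyte plus foreskin fibroblast primary co-culture, sampled 24 h after chemical dosing. IL-1a measured by ELISA; responses fitted bidirectionally against DMSO baseline (negative control), so gain or loss of signal both count.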
# [18] = read-out: TIMP metallopeptidase inhibitor 2 (TIMP2), TIMP2 (gene 7077); experiment: BSK_KF3CT_TIMP2: BioMAP Diversity Plus: KF3CT Assay for TIMP metallopeptidase inhibitor 2 (TIMP2) Biomarker Activity (AID 2283071); conditions: primary human keratinocytes with fibroblasts; actives raise or lower the signal
# Procedure, shortened: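 Cells: human keratinocytes co-cultured with foreskin fibroblasts. Treat with chemical, 24 h. Measure TIMP-2 by ELISA; fit curves bidirectionally vs DMSO baseline.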
# [19] = BSK_hDFCGF_Proliferation: Cell Proliferation Assessment in the BioMAP Diversity Plus: hDFCGF Assay (AID 2283059); conditions: primary human foreskin fibroblasts;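 further: curves fitted for both rise and fall of signal versus DMSO baseline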
# Procedure, shortened: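 Primary human foreskin fibroblasts, sub-confluent; […]; 10% TCA fix, 0.1% SRB stain, A560 total protein. Gain/loss fitted bidirectionally vs DMSO control.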
smiles,measurement,setting,value
O=C(c1ccccc1)C1CCCCC1,outcome,[1],inactive
same,outcome,[2],inactive
same,outcome,[3],inactive
same,outcome,[4],inactive
same,outcome,[5],inactive
same,outcome,[6],inactive
same,outcome,[7],inactive
same,outcome,[8],inactive
same,outcome,[9],inactive
same,outcome,[10],inactive
same,outcome,[11],inactive
same,outcome,[12],inactive
same,outcome,[13],inactive
same,outcome,[14],inactive
same,outcome,[15],inactive
same,outcome,[16],inactive
same,outcome,[17],inactive
same,outcome,[18],inactive
CC(C)(C)[C@@H](O)[C@@H](Cc1ccc(Cl)cc1)n1cncn1,outcome,[1],inactive
same,outcome,[2],inactive
same,outcome,[3],inactive
same,outcome,[4],inactive
same,outcome,[5],inactive
same,outcome,[6],inactive
same,outcome,[7],inactive
same,outcome,[8],inactive
same,outcome,[9],inactive
same,outcome,[10],inactive
same,AC50,[11],1420 nM (active)
same,outcome,[12],inactive
same,outcome,[13],inactive
same,outcome,[14],inactive
same,outcome,[15],inactive
same,outcome,[16],inactive
same,outcome,[17],inactive
same,outcome,[18],inactive
OB(O)O,outcome,[1],inactive
same,outcome,[2],inactive
same,outcome,[3],inactive
same,outcome,[4],inactive
same,outcome,[5],inactive
same,outcome,[6],inactive
same,outcome,[19],inactive
same,outcome,[7],inactive
same,outcome,[8],inactive
same,outcome,[9],inactive
same,outcome,[10],inactive
same,outcome,[11],inactive
same,outcome,[12],inactive
same,outcome,[13],inactive
same,outcome,[14],inactive
same,outcome,[15],inactive
same,outcome,[16],inactive
same,outcome,[17],inactive
same,outcome,[18],inactive
CCCCOC(=O)C(C)Oc1ccc(Oc2ccc(C(F)(F)F)cn2)cc1 (configuration not stated),outcome,[1],inactive
same,outcome,[2],inactive
same,outcome,[3],inactive
same,outcome,[4],inactive
same,outcome,[5],inactive
same,outcome,[6],inactive
same,outcome,[19],inactive
same,outcome,[7],inactive
same,outcome,[8],inactive
same,outcome,[9],inactive
same,outcome,[10],inactive
same,outcome,[11],inactive
same,outcome,[12],inactive
same,outcome,[13],inactive
same,outcome,[14],inactive
same,outcome,[15],inactive
same,outcome,[16],inactive
same,outcome,[17],inactive
same,outcome,[18],inactive
COC(=O)c1c(Cl)nn(C)c1S(=O)(=O)NC(=O)Nc1nc(OC)cc(OC)n1,outcome,[1],inactive
same,outcome,[2],inactive
same,outcome,[3],inactive
same,outcome,[4],inactive
same,outcome,[5],inactive
same,outcome,[6],inactive
same,outcome,[7],inactive
same,outcome,[8],inactive
same,outcome,[9],inactive
same,outcome,[10],inactive
same,outcome,[11],inactive
same,outcome,[12],inactive
same,outcome,[13],inactive
same,outcome,[14],inactive
same,AC50,[15],20000 nM (active)
same,outcome,[16],inactive
same,outcome,[17],inactive
same,outcome,[18],inactive
C[C@]12C[C@H](O)[C@H]3[C@@H](CCC4=CC(=O)CC[C@@]43C)[C@@H]1CC[C@@H]2C(=O)CO,outcome,[1],inactive
same,outcome,[2],inactive
same,outcome,[3],inactive
same,outcome,[4],inactive
same,outcome,[5],inactive
same,outcome,[6],inactive
same,outcome,[19],inactive
same,outcome,[8],inactive
same,outcome,[9],inactive
same,outcome,[10],inactive
same,AC50,[11],1400 nM (active)
same,outcome,[12],inactive
same,outcome,[13],inactive
same,outcome,[14],inactive
same,outcome,[15],inactive
same,outcome,[16],inactive
same,outcome,[18],inactive
COc1nc(C)nc(NC(=O)NS(=O)(=O)c2ccccc2OCCCl)n1,outcome,[1],inactive
same,outcome,[2],inactive
same,outcome,[3],inactive
same,outcome,[4],inactive
same,outcome,[5],inactive
same,outcome,[6],inactive
same,outcome,[7],inactive
same,outcome,[8],inactive
same,outcome,[9],inactive
same,outcome,[10],inactive
same,outcome,[11],inactive
same,outcome,[12],inactive
same,outcome,[13],inactive
same,outcome,[14],inactive
same,outcome,[15],inactive
same,outcome,[16],inactive
same,outcome,[17],inactive
same,outcome,[18],inactive
